Results published in PubChem BioAssay (NCI).
Compounds without any hit were thinned out: in the full panel of roughly 79,000, 15% have a hit. A number with no mark means an inactive call. Calls of active or inactive are those of the source. No stated cut-off is given here; in the data, active means growth inhibition above about 70%; inactive means the rest.

Assays:
[1] = NCI Yeast Anticancer Drug Screen. Data for the rad50 strain (AID 155);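 further: 0% = growth of vehicle-only cultures of the same strain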; conditions: S. cerevisiae rad50 strain growth inhibition, active compounds read high
In short: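 Relative growth inhibition (compound vs vehicle) was measured in yeast with a defined repair-gene alteration.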

[2] = NCI Yeast Anticancer Drug Screen. Data for the mec2-1 strain (AID 157); conditions: S. cerevisiae mec2-1 strain, active compounds read high
In short: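 Strain: mec2-1 (DNA repair/cell cycle alteration). Compound exposure, then growth measured; inhibition expressed relative to vehicle.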

[3] = NCI Yeast Anticancer Drug Screen. Data for the sgs1 mgt1 strain (AID 161);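 further: 0% = growth of cultures given vehicle only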; conditions: S. cerevisiae sgs1 mgt1 strain, active compounds read high
In short: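 Genetically altered yeast, compound exposure, growth inhibition relative to vehicle.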

[4] = NCI Yeast Anticancer Drug Screen. Data for the cln2 rad14 strain (AID 165);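 further: 0% = growth equal to vehicle treated cultures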; conditions: S. cerevisiae cln2 rad14 strain, active compounds read high
In short: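 Compounds are applied to the cln2 rad14 yeast strain, and growth is then compared with that of vehicle-treated cultures to give inhibition.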

[5] = NCI Yeast Anticancer Drug Screen. Data for the bub3 strain (AID 167); conditions: S. cerevisiae bub3 mutant strain, active compounds read high
In short: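 Screening used yeast with an engineered genetic alteration affecting cell cycle control. Compound-exposed cultures were compared with vehicle cultures, and reduced growth was taken as inhibition.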

[6] = NCI Yeast Anticancer Drug Screen. Data for the mlh1 rad18 strain (AID 175); conditions: S. cerevisiae mlh1 rad18 strain growth inhibition, active compounds read high
In short: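 Read-out is yeast growth inhibition, calculated against vehicle-only controls. The compound was applied to a strain engineered with DNA damage repair alterations.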

[7] = at 5.0 µM (retest, dose inferred, filed as 0.5)
[8] = at 50.0 µM (retest, dose inferred, filed as 5.0)

| SMILES | growth inhibition [1, 7] | growth inhibition [1, 8] | growth inhibition ([1]; at 50.0 µM) | growth inhibition [2, 7] | growth inhibition [2, 8] | growth inhibition ([2]; at 50.0 µM) | growth inhibition [3, 7] | growth inhibition [3, 8] | growth inhibition ([3]; at 50.0 µM) | growth inhibition [4, 7] | growth inhibition [4, 8] | growth inhibition ([4]; at 50.0 µM) | growth inhibition [5, 7] | growth inhibition [5, 8] | growth inhibition ([5]; at 50.0 µM) | growth inhibition [6, 7] | growth inhibition [6, 8] | growth inhibition ([6]; at 50.0 µM) |
| --- | --- | --- | --- | --- | --- | --- | --- | --- | --- | --- | --- | --- | --- | --- | --- | --- | --- | --- |
| CC1=C(C(=O)Nc2cccc(Cl)c2)C(c2ccccc2O)C(C(=O)Nc2cccc(Cl)c2)=C(C)N1 | 25% | 25% | 55.6% | 14% | 14% | 65% | 9% | 9% | 56.5% | 10% | 10% | 59.2% | 12% | 12% | 57.9% | 25% | 25% | 32.3% |
| O=C1NC(c2cccc3ccccc23)Nc2ccc(Cl)cc21 (stereo not given) | 18% | 95% (active) | 74% (active) | 10% | 96% (active) | 84.8% (active) | 5% | 97% (active) | 83% (active) | 12% | 85% (active) | 56.3% | 1% | 96% (active) | 80.6% (active) | 20% | 94% (active) | 77.2% (active) |
| O=C1N[C@H]2[C@H](CS[C@H]2CCCCC(=O)N(CCP(c2ccccc2)c2ccccc2)CCP(c2ccccc2)c2ccccc2)N1 | 2% | 41% | 59.4% | 1% | 27% | 16.4% | 11% | 47% | -5.85% | 9% | 23% | -18.8% | 16% | 34% | 7.8% | -15% | 8% | -26.7% |
| Nc1ccccc1SCc1csc(-c2ccc(Cl)cc2)n1 | -4% | 98% (active) | 97.9% (active) | -3% | 98% (active) | 97.3% (active) | 2% | 98% (active) | 98.5% (active) | -10% | 97% (active) | 97.2% (active) | 2% | 98% (active) | 97.1% (active) | 2% | 98% (active) | 97.6% (active) |
| COC1CCC(O)C(CO)O1 (stereo not given) | 100% (active) | 99% (active) | 99.5% (active) | 100% (active) | 99% (active) | 99.6% (active) | 100% (active) | 99% (active) | 99.7% (active) | 100% (active) | 99% (active) | 99.6% (active) | 99% (active) | 99% (active) | 99.5% (active) | 99% (active) | 99% (active) | 99.5% (active) |
| Cc1ccccc1N1CCN(c2c3c(nc4ccccc24)CCCCC3)CC1 | -4% | 94% (active) | 97.2% (active) | 7% | 94% (active) | 97% (active) | 7% | 95% (active) | 97.2% (active) | -3% | 95% (active) | 96.4% (active) | -9% | 95% (active) | 97.5% (active) | -4% | 94% (active) | 96.5% (active) |
| CCS(=O)(=O)/C=C/c1ccc2ccccc2n1 | -143% | 47% | 47.3% | -43% | 6% | 28.9% | -55% | 23% | 35.2% | -41% | -14% | 3.55% | -67% | 16% | 18.4% | -134% | 39% | 63.4% |
| Cc1ccc(C)c(N2C(=O)C(=O)C(c3nc4ccccc4o3)C(=O)C2=O)c1 | 38% | 98% (active) | 99% (active) | 18% | 99% (active) | 99.3% (active) | 30% | 98% (active) | 96.3% (active) | 30% | 99% (active) | 99% (active) | 13% | 98% (active) | 99.3% (active) | 15% | 98% (active) | 98.8% (active) |
| Cc1cc(Cl)c2c(c1)C(=N/O)/C(=C\c1ccco1)O2 | 100% (active) | 99% (active) | 88% (active) | 100% (active) | 99% (active) | 90.3% (active) | 96% (active) | 99% (active) | 83.5% (active) | 77% (active) | 99% (active) | 88% (active) | 100% (active) | 99% (active) | 89% (active) | 99% (active) | 99% (active) | 85.2% (active) |
| CCCCCCCCCCCC1=NCCN1CCNCCCC | 6% | 75% (active) | 36.6% | 5% | 90% (active) | 98.7% (active) | 6% | 96% (active) | 44.2% | 9% | 66% | 97.3% (active) | 4% | 79% (active) | 98.4% (active) | 11% | 92% (active) | 98.8% (active) |
